Data on 40 molecules can be found in PubChem BioAssay (EPA / NIEHS).

Inconclusive results are not listed. Active and inactive are the calls of the source. The calls were made as follows: active = hit-call score of the fitted dose curve at least 0.9, where 1 is the maximum; inconclusive = response in the unintended direction; inactive = score below 0.9.

Broadly, the AC50 is the concentration giving half of the maximal activity seen.

The assay is described as follows: Tanguay_ZF_120hpf_OTIC_legacy: (Legacy) Oregon State University Tanguay Lab 120 Hour Post-fertilization zebrafish Assay for Otic Vesicle Malformation (AID 2283639). As to the method:
Tanguay_ZF_120hpf_legacy is a whole embryo, multiplexed endpoint assay using zebrafish larvae exposed for 120 hours post fertilization on a 96-well plate.Tanguay_ZF_120hpf_OTIC_legacy is one of one assay component(s) measured or calculated from the Tanguay_ZF_120hpf_legacy assay. It is designed to make measurements of zebrafish development as detected with brightfield microscopy of developing zebrafish embryos.Data from the assay component Tanguay_ZF_120hpf_OTIC_legacy was analyzed into 1 assay endpoints. This assay endpoint, Tanguay_ZF_120hpf_OTIC_legacy, was analyzed in the positive analysis fitting direction relative to DMSO as the negative control and baseline of activity. Using a type of morphology reporter, gain-of-signal activity can be used to understand changes in developmentals as they relate to the whole embryo. To generalize the intended target to other relatable targets, this assay endpoint is annotated to the zebrafish development intended target family, where the subfamily is otic vesicle morphogenesis.
Zebrafish husbandry: Tropical 5D wild-type adult zebrafish were housed in at an approximate density of 1000 per 100 gallon tank at the Sinnhuber Aquatic Research Laboratory, Oregon State University, Corvallis, OR. Each tank was kept at standard laboratory conditions of 28C on a 14-h light/10-h dark photoperiod in fish water consisting of reverse osmosis water supplemented with a commercially available salt (Instant Ocean). Spawning funnels were placed into the tanks the night prior, and embryos were collected and staged. […] Ten microliters of each row of dilution plate 2 was added to 2 exposure plates. The final DMSO concentration used was 0.64% (vol/vol). Thirty-two embryos were also exposed to 5uM trimethyltin chloride (positive control). Plates were sealed to prevent evaporation and foil covered to reduce light exposure and kept in a 28C incubator. Embryos were statically exposed until 120 hpf. At 24 hpf, embryos were assessed for photomotor response using a custom photomotor response analysis tool (PRAT) and for developmental toxicity endpoints (MO24: mortality at 24 hpf, DP: developmental progression, SM: spontaneous movement, and NC: notochord distortion). At 120 hpf, locomotor activity was measured using Viewpoint Zebralab and assessed for 18 endpoints. Zebrafish acquisition and analysis program (ZAAP), a custom program designed to inventory, acquire, and manage zebrafish data, was used to collect developmental endpoints as either present or absent (i.e., binary responses were recorded). If mortality occurred for an embryo (at either 24 or 120 hpf), the non-mortality endpoints were not measured.
Take `O=C(O)c1nc(Cl)ccc1Cl`: the molecule was called inactive.

Consider `CCNc1nc(Cl)nc(NC(C)C)n1`, for which the result was inactive.

As for `COC(=O)C(C)Oc1ccc(Oc2ccc(Cl)cc2Cl)cc1` (stereo not given), the molecule was classed as inactive.

On to `CCCC1COC(Cn2cncn2)(c2ccc(Cl)cc2Cl)O1` (stereo not given), for which the outcome was inactive.

On to `CCCN(CCC)c1c([N+](=O)[O-])cc(S(N)(=O)=O)cc1[N+](=O)[O-]`, for which the result was inactive.

As for `CC1COC(Cn2cncn2)(c2ccc(Oc3ccc(Cl)cc3)cc2Cl)O1` (stereo not given), the call was inactive.

With `CCCCC(CC)COC(=O)c1ccccc1C(=O)OCC(CC)CCCC` (stereo not given), the result was inactive.

With `CCNc1nc(Cl)nc(NCC)n1`, the outcome was inactive.

As for `CNC(=S)S`, the outcome was inactive.

With `CCCCNC(=O)n1c(NC(=O)OC)nc2ccccc21`, the molecule was classed as inactive.

For `CCCCOC(=O)c1ccccc1C(=O)OCCCC`, the call was inactive.

Consider `CC1=C(C(=O)Nc2ccccc2)SCCO1`, for which the outcome was inactive.

For `COC(=O)c1ccccc1C(=O)OC`, the molecule was classed as inactive.

For the molecule `CC(C)C1(C)N=C(c2nc3ccccc3cc2C(=O)O)NC1=O` (stereo not given), the molecule was called inactive.

In the case of `COc1cnc(OC)n2nc(NS(=O)(=O)c3c(OCC(F)F)cccc3C(F)(F)F)nc12`, the molecule was called inactive.

Consider `CON(C)C(=O)Nc1ccc(Cl)c(Cl)c1`, for which the molecule was classed as inactive.

On to `CCOC(=O)CC(SP(=S)(OC)OC)C(=O)OCC` (stereo not given), for which the result was inactive.

`CNC(=O)ON=CC(C)(C)SC`: the result was inactive.

Take `COC(=O)N(OC)c1ccccc1COc1ccn(-c2ccc(Cl)cc2)n1`: the call was inactive.

Take `N#Cc1cc(Br)c(O)c(Br)c1`: the result was inactive.

With `C=CCC1=C(C)C(OC(=O)C2C(C=C(C)C)C2(C)C)CC1=O` (stereo not given), the molecule was classed as inactive.

`Fc1ccc(Oc2ccnc3cc(Cl)cc(Cl)c23)cc1`: the molecule was called inactive.

On to `COP(=S)(OC)Oc1nc(Cl)c(Cl)cc1Cl`, for which the result was inactive.

As for `C#CCOS(=O)OC1CCCCC1Oc1ccc(C(C)(C)C)cc1` (stereo not given), the outcome was inactive.

For `CO/C=C(/C(=O)OC)c1ccccc1Oc1cc(Oc2ccccc2C#N)ncn1`, the molecule was called inactive.

Regarding `Cc1cc(Cl)ccc1OCC(=O)O`, the molecule was classed as inactive.

As for `Cc1c(F)c(F)c(COC(=O)C2C(/C=C(\Cl)C(F)(F)F)C2(C)C)c(F)c1F` (stereo not given), the AC50 is 3.67 µM (active).

In the case of `COP(N)(=O)SC` (stereo not given), the outcome was inactive.

On to `O=C(Nc1ccccc1)Nc1ccnc(Cl)c1`, for which the molecule was called inactive.

For the molecule `Cc1ccc(-c2c(Cl)nc(C#N)n2S(=O)(=O)N(C)C)cc1`, the outcome was inactive.

With `C=CC1(C)OC(=O)N(c2cc(Cl)cc(Cl)c2)C1=O` (stereo not given), the molecule was classed as inactive.

Consider `N#Cc1nn(-c2c(Cl)cc(C(F)(F)F)cc2Cl)c(N)c1S(=O)C(F)(F)F` (stereo not given), for which the call was inactive.

Consider `O=C(O)COc1nc(Cl)c(Cl)cc1Cl`, for which the molecule was classed as inactive.

In the case of `CCOP(=S)(OCC)SCn1c(=O)oc2cc(Cl)ccc21`, the molecule was called inactive.

For `N#CC(CCc1ccc(Cl)cc1)(Cn1cncn1)c1ccccc1` (stereo not given), the molecule was classed as inactive.

Regarding `CN(C)C(=S)SSC(=S)N(C)C`, the call was inactive.

With `CC(C)(C)c1ccc(CSc2cnn(C(C)(C)C)c(=O)c2Cl)cc1`, the outcome was inactive.

With `OC(c1ccc(Cl)cc1)(c1cncnc1)c1ccccc1Cl` (stereo not given), the result was inactive.

With `CS/C(C)=N/OC(=O)N(C)SN(C)C(=O)O/N=C(\C)SC`, the molecule was classed as inactive.

For `CC(Oc1ccc(Cl)cc1Cl)C(=O)O` (stereo not given), the molecule was classed as inactive.
